Assay results published in PubChem BioAssay (EPA / NIEHS).
Inconclusive results are not listed. Activity calls are given as the source filed them. Rule for the calls, unless noted: active = hit-call score of the fitted dose curve at least 0.9, where 1 is the maximum; inactive = score below 0.9.

Assays:
[1] = biological target: Glucocorticoid receptor (Homo sapiens) (UniProt P04150); assay: ATG_GR_TRANS: Attagene TRANS-FACTORIAL HepG2 Assay for human Glucocorticoid Receptor (GR) (AID 2282978; active = hit-call score of the fitted dose curve at least 0.9, where 1 is the maximum;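 note: activators score as hits since higher reporter transcript over DMSO is fitted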); conditions: HepG2 Attagene TRANS GR reporter, mRNA transcription
Procedure, shortened: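 Readout is reporter transcript from a chimeric GR-Gal4 acting on GAL4-UAS in transfected human HepG2 liver cells after 24 h exposure, quantified by RT-PCR and capillary electrophoresis. Activation fitted upward against DMSO.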

[2] = biological target: Oxysterols receptor LXR-alpha (Homo sapiens) (UniProt Q13133); assay: ATG_LXRa_TRANS: Attagene TRANS-FACTORIAL HepG2 Assay for human Liver X Receptor alpha (LXRa) (AID 2282980; active = hit-call score of the fitted dose curve at least 0.9, where 1 is the maximum); conditions: HepG2 Attagene TRANS reporter, LXRa transactivation
Procedure, shortened: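 In this multiplexed TRANS system, compounds act on HepG2 cells carrying GAL4-UAS reporter units and a receptor-GAL4 fusion for 24 h. Induced reporter RNA is amplified, fluorescently labelled and sized by capillary electrophoresis, with DMSO as baseline.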

[3] = biological target: Hepatocyte nuclear factor 4-alpha (Homo sapiens) (UniProt P41235); assay: ATG_HNF4a_TRANS: Attagene TRANS-FACTORIAL HepG2 Assay for human Hepatocyte Nuclear Factor 4 alpha (HNF4a) (AID 2282982; active = hit-call score of the fitted dose curve at least 0.9, where 1 is the maximum); conditions: HepG2 HNF4a transactivation reporter, mRNA readout
Procedure, shortened: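 Activity of an exogenous HNF4a–Gal4 fusion scored as induced GAL4-UAS reporter transcripts after 24 h chemical exposure of transfected human HepG2 cells. Read-out via RT-PCR with 6-FAM labelling and capillary electrophoresis; rise over DMSO baseline.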

[4] = ATG_M_06_TRANS: Attagene TRANS-FACTORIAL HepG2 Assay for M06 Transcription Factor (Internal Marker) (AID 2282983; active = hit-call score of the fitted dose curve at least 0.9, where 1 is the maximum); conditions: HepG2 Attagene TRANS M06 internal marker reporter
Procedure, shortened: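 Multi-reporter-transfected HepG2, 24 h treatment; reporter transcripts quantified via RT-PCR, primer-extension labelling and CE. DMSO-normalized gain-of-signal fit.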

[5] = ATG_M_32_TRANS: Attagene TRANS-FACTORIAL HepG2 Assay for M32 Transcription Factor (Internal Marker) (AID 2282984; active = hit-call score of the fitted dose curve at least 0.9, where 1 is the maximum;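 note: transcript level of a background control reporter unit measured by RT-PCR and capillary electrophoresis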); conditions: HepG2 Attagene TRANS M32 internal marker reporter
Procedure, shortened: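 Internal background reporter in transfected HepG2: after 24 h chemical exposure, RNA reverse-transcribed, reporter cDNA amplified, fluorescently labelled and HpaI-cut, then sized by capillary electrophoresis. Gain of signal fitted against DMSO control.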

[6] = biological target: Transcriptional activator Myb (Homo sapiens) (UniProt P10242); assay: ATG_Myb_CIS: Attagene CIS-FACTORIAL HepG2 Assay for human Myeloblastosis (Myb) Proto-Oncogene Transcription Factor (AID 2282986); conditions: HepG2 Attagene CIS-FACTORIAL Myb reporter transcription; actives raise or lower the signal
Procedure, shortened: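 Reporter mRNA is quantified by RT-PCR and capillary electrophoresis 24 h after dosing HepG2 cells transfected with cis-regulated reporter units, which track endogenous transcription factor activity. Gain and loss of signal are fitted versus DMSO baseline.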

[7] = biological target: Nuclear respiratory factor 1 (Homo sapiens) (UniProt Q16656); assay: ATG_NRF1_CIS: Attagene CIS-FACTORIAL HepG2 Assay for human Nuclear Respiratory Factor 1 (NRF1) Orphan Gene (AID 2282987); conditions: HepG2 NRF1 cis-element reporter, Attagene multiplex; actives raise or lower the signal
Procedure, shortened: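 Endogenous NRF1-driven reporter transcription in transfected HepG2 cells after 24 h treatment. Readout: RT-PCR products, 6-FAM labelled and resolved by capillary electrophoresis; changes fitted both directions relative to DMSO.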

[8] = ATG_NFI_CIS: Attagene CIS-FACTORIAL HepG2 Assay for human Nuclear Factor I (NFI) (AID 2282989); conditions: HepG2 cis-regulatory reporter, NFI response element transcription; actives raise or lower the signal
Procedure, shortened: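 HepG2, transient MRTU, 24 h exposure; RNA→cDNA→PCR→FAM label→HpaI→CE fluorescence. Bidirectional fit, DMSO = baseline.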

[9] = biological target: Myc proto-oncogene protein (Homo sapiens) (UniProt P01106); assay: ATG_Myc_CIS: Attagene CIS-FACTORIAL HepG2 Assay for human Myelocytomatosis (Myc) Proto-Oncogene Transcription Factor (AID 2282990); conditions: HepG2, Attagene cis-reporter transcription factor activity; actives raise or lower the signal
Procedure, shortened: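 HepG2, transient MRTU transfection (cis promoters, endogenous TFs); 24 h dosing; TriZol RNA → oligo(dT) RT → PCR → 6-FAM primer extension → HpaI cut → CE. Bidirectional fit vs DMSO.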

[10] = ATG_NF_kB_CIS: Attagene CIS-FACTORIAL HepG2 Assay for human Nuclear Factor Kappa B (NF-kB) (AID 2282991); conditions: HepG2 Attagene cis-factorial NF-kB reporter mRNA; actives raise or lower the signal
Procedure, shortened: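 Readout is reporter transcript level, gain or loss versus DMSO, measured 24 h post-dose via RT-PCR, fluorescent labelling and capillary electrophoresis. Human HepG2 liver cells carried transiently transfected CIS reporter constructs reflecting endogenous factors.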

[11] = ATG_NRF2_ARE_CIS: Attagene CIS-FACTORIAL HepG2 Assay for human Nuclear Factor Erythroid 2 Related Factor 2 (NFR2) response to Antioxidant Response Elements (ARE) (AID 2282992); conditions: HepG2 Attagene ARE/NRF2 reporter, transcription factor activity; actives raise or lower the signal;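 for AC50: reporter mRNA level measured by RT-PCR and capillary electrophoresis fluorescence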
Procedure, shortened: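 Readout: reporter mRNA quantified by RT-PCR plus FAM-labelled primer extension, HpaI digestion and capillary electrophoresis, 24 h after dosing transfected HepG2 cells. Gain or loss of signal is fitted bidirectionally against DMSO baseline.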

[12] = ATG_Oct_MLP_CIS: Attagene CIS-FACTORIAL HepG2 Assay for human Octamer-Binding Transcription Factor (Oct) (AID 2282993); conditions: HepG2 Attagene cis-factorial Oct reporter, mRNA; actives raise or lower the signal
Procedure, shortened: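 Multiplexed cis-reporter assay in human liver HepG2 cells, 24 h incubation. Reporter RNA amplified and labelled, then resolved by capillary electrophoresis; DMSO serves as negative control and baseline.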

[13] = biological target: Cellular tumor antigen p53 (Homo sapiens) (UniProt P04637); assay: ATG_p53_CIS: Attagene CIS-FACTORIAL HepG2 Assay for human p53 Transcription Factor (AID 2282994); conditions: HepG2 p53 cis-element reporter, Attagene mRNA; actives raise or lower the signal
Procedure, shortened: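 Read-out: reporter mRNA by RT-PCR plus capillary electrophoresis with fluorescence detection. Human HepG2 liver cells carried transfected multi-reporter cis-element constructs, dosed 24 h. Gain or loss of signal fitted bidirectionally against DMSO control.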

[14] = biological target: Oxysterols receptor LXR-beta (Homo sapiens) (UniProt P55055); assay: ATG_LXRb_TRANS: Attagene TRANS-FACTORIAL HepG2 Assay for human Liver X Receptor beta (LXRb) (AID 2282981; active = hit-call score of the fitted dose curve at least 0.9, where 1 is the maximum); conditions: HepG2 Attagene TRANS GAL4-LXRb reporter, mRNA
Procedure, shortened: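 After 24 h chemical treatment of transfected HepG2 cells carrying exogenous NR-Gal4 chimeras, reporter mRNA was quantified by fluorescent RT-PCR and capillary electrophoresis; activity taken as increase over DMSO controls.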

[15] = biological target: Nuclear receptor subfamily 4 group A member 2 (Homo sapiens) (UniProt P43354); assay: ATG_NURR1_TRANS: Attagene TRANS-FACTORIAL HepG2 Assay for human Nuclear Receptor Related Protein 1 (NURR1) (AID 2282985; active = hit-call score of the fitted dose curve at least 0.9, where 1 is the maximum); conditions: HepG2 Attagene TRANS reporter, mRNA readout
Procedure, shortened: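 Reporter transcript induction, measured by RT-PCR with fluorescent labelling, HpaI digestion and capillary electrophoresis, after 24 hr dosing of human HepG2 cells transiently expressing an exogenous NR-Gal4 fusion with GAL4-UAS-driven reporters; DMSO as baseline.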

[16] = BSK_3C_uPAR: BioMAP Diversity Plus: 3C Assay for Urokinase-type plasminogen activator receptor (uPAR) Biomarker Activity (AID 2282998); conditions: BioMAP 3C HUVEC, uPAR biomarker ELISA; actives raise or lower the signal
Procedure, shortened: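 Dose primary human umbilical vein endothelial cells, incubate 24 h, measure cell-surface uPAR by ELISA, then fit the signal in both directions against the DMSO negative control.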

[17] = BSK_4H_Eotaxin3: BioMAP Diversity Plus: 4H Assay for Eotaxin 3 Biomarker Activity (AID 2283000); conditions: primary human endothelial cells (HUVEC); actives raise or lower the signal
Procedure, shortened: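 ELISA quantitation of CCL26 (Eotaxin-3) protein from chemically dosed human vascular endothelial cells at 24 h; increases and decreases both scored relative to DMSO-treated baseline.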

[18] = BSK_3C_VCAM1: BioMAP Diversity Plus: 3C Assay for Vascular cell adhesion molecule 1 (VCAM1) Biomarker Activity (AID 2282999); conditions: BioMAP 3C HUVEC, VCAM1 ELISA, cytokine-stimulated; actives raise or lower the signal
Procedure, shortened: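 Activity fitted in both directions relative to DMSO, with ELISA measurement of the surface marker on primary HUVEC (3C) at 24 h post-treatment; parallel SRB staining (0.1% SRB, TCA-fixed, 560 nm) flagged overt cytotoxicity.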

[19] = biological target: Bile acid receptor (Homo sapiens) (UniProt Q96RI1); assay: ATG_FXR_TRANS: Attagene TRANS-FACTORIAL HepG2 Assay for Farnesoid X Receptor (FXR) (AID 2282979; active = hit-call score of the fitted dose curve at least 0.9, where 1 is the maximum;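 note: hits raise reporter mRNA above DMSO so AC50 marks FXR activation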); conditions: HepG2 Attagene TRANS FXR-GAL4 reporter transcription
Procedure, shortened: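 After 24 h chemical treatment of transfected HepG2 cells, GAL4-UAS reporter transcripts driven by an exogenous FXR-GAL4 fusion were measured by RT-PCR and capillary electrophoresis. Increases over DMSO were fitted.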

Measured: AC50

Sequence of Myc proto-oncogene protein (Homo sapiens) (P01106 whole entry, looked up): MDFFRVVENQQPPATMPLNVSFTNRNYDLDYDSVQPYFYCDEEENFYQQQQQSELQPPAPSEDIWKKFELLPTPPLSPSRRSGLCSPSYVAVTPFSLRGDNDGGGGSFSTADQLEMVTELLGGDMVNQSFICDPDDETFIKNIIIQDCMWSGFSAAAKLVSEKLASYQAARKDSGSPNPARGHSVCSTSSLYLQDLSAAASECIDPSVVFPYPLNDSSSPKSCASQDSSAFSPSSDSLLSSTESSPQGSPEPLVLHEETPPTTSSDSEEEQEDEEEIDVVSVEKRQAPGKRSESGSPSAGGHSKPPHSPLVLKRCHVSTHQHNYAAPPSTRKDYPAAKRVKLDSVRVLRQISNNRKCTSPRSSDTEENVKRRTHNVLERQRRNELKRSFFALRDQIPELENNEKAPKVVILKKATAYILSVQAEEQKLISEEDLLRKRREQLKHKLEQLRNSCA
Sequence of Nuclear receptor subfamily 4 group A member 2 (Homo sapiens) (P43354 whole entry, looked up, the tested form may be a part): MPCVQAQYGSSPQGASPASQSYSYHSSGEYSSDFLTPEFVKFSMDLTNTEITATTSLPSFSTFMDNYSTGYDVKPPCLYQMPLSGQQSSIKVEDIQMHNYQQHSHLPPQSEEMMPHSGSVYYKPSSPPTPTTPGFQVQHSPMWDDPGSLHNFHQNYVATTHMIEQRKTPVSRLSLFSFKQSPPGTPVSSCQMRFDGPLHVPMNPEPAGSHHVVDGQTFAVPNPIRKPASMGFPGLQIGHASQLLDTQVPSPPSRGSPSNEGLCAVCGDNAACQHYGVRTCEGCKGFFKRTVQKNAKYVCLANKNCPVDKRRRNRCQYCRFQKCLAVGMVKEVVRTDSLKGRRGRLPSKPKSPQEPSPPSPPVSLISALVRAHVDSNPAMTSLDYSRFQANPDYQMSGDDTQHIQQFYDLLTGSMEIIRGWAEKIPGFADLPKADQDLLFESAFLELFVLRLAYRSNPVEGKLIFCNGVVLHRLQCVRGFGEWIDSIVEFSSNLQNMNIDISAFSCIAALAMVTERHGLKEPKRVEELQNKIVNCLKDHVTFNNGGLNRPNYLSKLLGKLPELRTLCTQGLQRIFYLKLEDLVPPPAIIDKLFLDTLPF
Sequence of Nuclear respiratory factor 1 (Homo sapiens) (Q16656 whole entry, looked up): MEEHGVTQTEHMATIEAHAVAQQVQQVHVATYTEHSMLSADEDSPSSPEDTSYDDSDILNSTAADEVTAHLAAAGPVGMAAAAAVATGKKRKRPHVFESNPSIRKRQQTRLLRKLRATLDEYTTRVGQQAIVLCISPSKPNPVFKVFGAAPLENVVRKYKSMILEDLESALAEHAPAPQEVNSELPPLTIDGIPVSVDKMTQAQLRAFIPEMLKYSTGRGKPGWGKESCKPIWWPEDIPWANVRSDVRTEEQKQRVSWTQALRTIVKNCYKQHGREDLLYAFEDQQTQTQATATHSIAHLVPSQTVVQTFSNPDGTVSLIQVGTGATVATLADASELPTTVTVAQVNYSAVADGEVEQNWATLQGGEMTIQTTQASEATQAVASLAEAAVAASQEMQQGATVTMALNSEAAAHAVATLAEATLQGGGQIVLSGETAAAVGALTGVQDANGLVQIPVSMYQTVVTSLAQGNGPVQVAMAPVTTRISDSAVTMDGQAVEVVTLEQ
Sequence of Hepatocyte nuclear factor 4-alpha (Homo sapiens) (P41235 whole entry, looked up, the tested form may be a part): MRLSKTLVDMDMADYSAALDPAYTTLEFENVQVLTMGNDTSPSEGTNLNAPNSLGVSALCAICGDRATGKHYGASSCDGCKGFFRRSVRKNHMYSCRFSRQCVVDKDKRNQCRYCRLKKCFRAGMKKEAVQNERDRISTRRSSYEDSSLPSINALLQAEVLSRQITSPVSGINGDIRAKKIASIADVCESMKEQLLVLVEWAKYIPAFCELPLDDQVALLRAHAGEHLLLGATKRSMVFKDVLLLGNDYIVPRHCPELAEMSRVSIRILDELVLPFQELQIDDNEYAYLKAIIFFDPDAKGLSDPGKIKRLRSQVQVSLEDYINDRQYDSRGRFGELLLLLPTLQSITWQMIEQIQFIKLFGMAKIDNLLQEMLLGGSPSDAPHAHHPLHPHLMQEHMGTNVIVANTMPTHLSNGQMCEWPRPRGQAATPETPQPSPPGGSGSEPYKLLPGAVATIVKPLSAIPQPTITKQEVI
Sequence of Oxysterols receptor LXR-alpha (Homo sapiens) (Q13133 whole entry, looked up, the tested form may be a part): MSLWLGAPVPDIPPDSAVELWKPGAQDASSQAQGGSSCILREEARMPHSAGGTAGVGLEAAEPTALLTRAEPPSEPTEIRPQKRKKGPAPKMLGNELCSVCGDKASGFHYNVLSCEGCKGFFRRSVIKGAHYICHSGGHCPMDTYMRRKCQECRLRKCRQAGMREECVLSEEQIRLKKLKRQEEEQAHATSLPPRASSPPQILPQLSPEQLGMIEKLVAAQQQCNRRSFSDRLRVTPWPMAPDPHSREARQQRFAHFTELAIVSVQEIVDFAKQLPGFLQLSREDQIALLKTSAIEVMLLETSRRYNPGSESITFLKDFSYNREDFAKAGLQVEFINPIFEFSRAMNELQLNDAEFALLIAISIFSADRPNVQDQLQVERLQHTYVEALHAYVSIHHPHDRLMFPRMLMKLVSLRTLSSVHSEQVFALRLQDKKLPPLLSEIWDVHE
Sequence of Transcriptional activator Myb (Homo sapiens) (P10242 whole entry, looked up): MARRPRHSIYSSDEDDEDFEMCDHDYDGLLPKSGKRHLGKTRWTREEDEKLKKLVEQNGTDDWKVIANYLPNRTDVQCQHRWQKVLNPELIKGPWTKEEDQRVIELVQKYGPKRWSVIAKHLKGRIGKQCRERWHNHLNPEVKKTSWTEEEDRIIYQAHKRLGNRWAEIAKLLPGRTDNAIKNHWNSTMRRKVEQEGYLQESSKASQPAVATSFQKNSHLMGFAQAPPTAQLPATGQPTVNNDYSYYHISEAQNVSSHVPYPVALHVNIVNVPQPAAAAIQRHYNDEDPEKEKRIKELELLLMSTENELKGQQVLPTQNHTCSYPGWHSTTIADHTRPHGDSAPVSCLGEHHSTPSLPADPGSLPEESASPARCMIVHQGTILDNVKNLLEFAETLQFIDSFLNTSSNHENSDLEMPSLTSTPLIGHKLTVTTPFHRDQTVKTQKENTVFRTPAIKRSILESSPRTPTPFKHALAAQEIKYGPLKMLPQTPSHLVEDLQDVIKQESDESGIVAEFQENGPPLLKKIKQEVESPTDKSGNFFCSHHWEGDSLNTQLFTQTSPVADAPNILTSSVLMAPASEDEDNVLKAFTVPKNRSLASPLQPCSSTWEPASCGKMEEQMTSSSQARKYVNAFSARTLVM
Sequence of Cellular tumor antigen p53 (Homo sapiens) (P04637 whole entry, looked up): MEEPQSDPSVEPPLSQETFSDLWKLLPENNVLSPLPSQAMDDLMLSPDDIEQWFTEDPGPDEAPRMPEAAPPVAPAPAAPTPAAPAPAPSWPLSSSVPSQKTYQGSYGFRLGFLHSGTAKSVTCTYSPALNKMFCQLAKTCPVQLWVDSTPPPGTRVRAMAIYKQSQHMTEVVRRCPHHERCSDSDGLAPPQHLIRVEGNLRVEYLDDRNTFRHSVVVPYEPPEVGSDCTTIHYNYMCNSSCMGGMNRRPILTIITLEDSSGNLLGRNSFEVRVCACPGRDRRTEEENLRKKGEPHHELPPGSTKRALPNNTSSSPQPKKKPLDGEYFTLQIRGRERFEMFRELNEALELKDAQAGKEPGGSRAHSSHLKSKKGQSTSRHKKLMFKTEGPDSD
Sequence of Glucocorticoid receptor (Homo sapiens) (P04150 whole entry, looked up, the tested form may be a part): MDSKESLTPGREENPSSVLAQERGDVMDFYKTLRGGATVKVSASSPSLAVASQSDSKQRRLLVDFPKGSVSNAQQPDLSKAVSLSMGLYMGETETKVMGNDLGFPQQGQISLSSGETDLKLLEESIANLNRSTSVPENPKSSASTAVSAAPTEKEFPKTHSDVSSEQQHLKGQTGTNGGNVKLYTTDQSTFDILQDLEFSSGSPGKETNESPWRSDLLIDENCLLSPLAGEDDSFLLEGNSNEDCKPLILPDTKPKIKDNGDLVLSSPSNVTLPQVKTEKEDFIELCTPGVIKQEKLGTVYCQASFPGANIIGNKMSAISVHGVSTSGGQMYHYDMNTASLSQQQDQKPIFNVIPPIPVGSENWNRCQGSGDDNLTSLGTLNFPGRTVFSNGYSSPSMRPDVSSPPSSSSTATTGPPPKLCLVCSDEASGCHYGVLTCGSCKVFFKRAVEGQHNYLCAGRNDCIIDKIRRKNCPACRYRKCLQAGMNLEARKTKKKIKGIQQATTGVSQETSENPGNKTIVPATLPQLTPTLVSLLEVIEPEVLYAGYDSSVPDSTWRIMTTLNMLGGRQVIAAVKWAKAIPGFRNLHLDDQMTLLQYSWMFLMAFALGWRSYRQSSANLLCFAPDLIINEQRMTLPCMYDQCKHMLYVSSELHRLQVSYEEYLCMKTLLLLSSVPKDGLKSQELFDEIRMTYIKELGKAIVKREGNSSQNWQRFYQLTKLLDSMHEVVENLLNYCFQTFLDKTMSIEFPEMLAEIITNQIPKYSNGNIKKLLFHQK
Sequence of Oxysterols receptor LXR-beta (Homo sapiens) (P55055 whole entry, looked up, the tested form may be a part): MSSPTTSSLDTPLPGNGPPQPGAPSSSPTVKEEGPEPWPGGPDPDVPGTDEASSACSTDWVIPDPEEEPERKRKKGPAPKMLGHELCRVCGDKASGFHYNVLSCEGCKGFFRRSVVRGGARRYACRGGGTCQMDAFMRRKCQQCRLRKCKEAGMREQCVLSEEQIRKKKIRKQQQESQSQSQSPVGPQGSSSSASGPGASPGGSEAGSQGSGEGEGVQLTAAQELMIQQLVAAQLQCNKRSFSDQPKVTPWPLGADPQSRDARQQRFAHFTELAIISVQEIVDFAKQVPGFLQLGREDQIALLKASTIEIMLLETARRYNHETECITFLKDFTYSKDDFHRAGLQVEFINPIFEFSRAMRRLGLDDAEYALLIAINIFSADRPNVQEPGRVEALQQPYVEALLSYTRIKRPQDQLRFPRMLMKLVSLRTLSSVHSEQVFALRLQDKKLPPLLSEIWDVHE

CC(=O)OCCOC(C)=O
not listed: [14] | [15] | [16] | [17] | [18] | [19]
inactive: all other assays above

CCOC(=S)SSC(=S)OCC
not listed: [4] | [10] | [14] | [15] | [16] | [17] | [18] | [19]
inactive: all other assays above

O=C(O)c1cccc([N+](=O)[O-])c1
not listed: [14] | [15] | [16] | [17] | [18] | [19]
inactive: all other assays above

c1ccc2[nH]ccc2c1
not listed: [3] | [5] | [16] | [17] | [18] | [19]
inactive: all other assays above

CC(=O)O[C@H](CC(=O)[O-])C[N+](C)(C)C
inactive: [1] | [2] | [6] | [7] | [9] | [10] | [12] | [13]

Clc1ccc2c(c1)C(N1CCNCC1)=Nc1ccccc1O2
active: [2] 44.4 µM | [12] 47 µM
not listed: [6] | [13] | [14] | [16] | [17] | [18] | [19]
inactive: all other assays above

CC(CCO)CCCC(C)(C)O (stereo unspecified)
inactive: [1] | [2] | [14] | [4] | [5] | [6] | [7] | [8] | [10] | [12]

O=C1OC2(c3cc(Br)c(O)c(Br)c3Oc3c2cc(Br)c(O)c3Br)c2c(Cl)c(Cl)c(Cl)c(Cl)c21
active: [11] 35.3 µM | [16] 1.86 µM | [17] 3.71 µM
not listed: [3] | [4] | [6] | [14] | [18] | [19]
inactive: all other assays above

Cc1cccc(Nc2ccccc2C(=O)O)c1C
active: [11] 100 µM
inactive: [1] | [14] | [3] | [4] | [5] | [15] | [6] | [7] | [9] | [12]

O=C(O)c1cccc(C(F)(F)F)c1
not listed: [10] | [15] | [16] | [17] | [18] | [19]
inactive: all other assays above

CC(C)(COC(=O)c1ccccc1)COC(=O)c1ccccc1
active: [16] 34 µM | [17] 29.5 µM
not listed: [6] | [10] | [11] | [13] | [18] | [19]
inactive: all other assays above

CC1=CCC(O)(C(C)C)CC1 (stereo unspecified)
not listed: [10] | [15] | [16] | [17] | [18] | [19]
inactive: all other assays above

O=C1CCCCCCCCCCOCCCCO1
active: [11] 167 µM
not listed: [5] | [14] | [16] | [17] | [18] | [19]
inactive: all other assays above

CCC(=O)OCc1ccccc1
not listed: [3] | [8] | [10] | [14] | [19]
inactive: all other assays above

O=S(=O)(O)c1cccc2c(S(=O)(=O)O)cccc12
not listed: [3] | [5] | [14] | [15] | [16] | [17] | [18] | [19]
inactive: all other assays above

Cc1c(Cl)c(=O)oc2cc(O)ccc12
active: [2] 20.9 µM | [11] 78.5 µM
not listed: [3] | [4] | [16] | [17] | [18] | [19]
inactive: all other assays above

O=Cc1ccc(F)cc1
not listed: [2] | [3] | [10] | [11] | [16] | [17] | [18] | [19]
inactive: all other assays above

O=C1c2ccccc2C(=O)N1SC1CCCCC1
active: [11] 65.4 µM | [13] 167 µM
not listed: [1] | [4] | [16] | [17] | [18]
inactive: all other assays above

CNCCCC12CCC(c3ccccc31)c1ccccc12
inactive: [1] | [14] | [3] | [4] | [7] | [9] | [10] | [11]
active: [8] 11.1 µM | [12] 15.4 µM | [13] 16 µM

CCO[Si](CCCS)(OCC)OCC
inactive: [1] | [14] | [3] | [7] | [8] | [9] | [10] | [11] | [12] | [13]

O=C(O)CCSCCC(=O)O
not listed: [2] | [4] | [10] | [15] | [16] | [17] | [18] | [19]
inactive: all other assays above
